Measured values: PubChem BioAssay AID624202 (National Center for Advancing Translational Sciences (NCATS), 2012)
In all, about 380,000 compounds went through this assay and about 4,000 (1.1%) were called active. Inconclusive results (about 3%) are left out. Shown is part of a subset that was picked to be rich in actives. Values without a mark were called inactive. The call rests on the fitted dose curve; in most records, active means well fitted activation curve with a large enough effect; inconclusive means small, poorly fitted or top-dose-only effect; inactive means no such curve, though single readings can be large or run the other way.

Test: qHTS Assay to Identify Small Molecule Activators of BRCA1 Expression; further: nearly all actives have a fitted effect of over 80% in size
Settings: MCF7-BRCA1-FFLuc reporter, luminescence, 48 h; series mostly up to 46.1 µM; activation: at the top concentration
Outline: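 Quantitative HTS in MCF7 cells stably reporting BRCA1 expression via firefly luciferase. Compound treatment lasts 48 h at 37 °C in phenol-red free MEM. Activation is expressed relative to genistein at 10 microM and DMSO.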
Potency means the concentration at half of the fitted maximal effect.

| Compound | activation | Potency |
| --- | --- | --- |
| COc1ccc(Cl)cc1S(=O)(=O)Nc1cccc(C(=O)O)c1 | 4.55% | – |
| COc1ccc(NC(=O)c2cnc(Nc3ccc(C)c(Cl)c3)c3ccccc23)cc1OC | -4.92% | – |
| CCCCn1c(CNC(=O)C23CC4CC(CC(C4)C2)C3)nnc1SCC(=O)Nc1ccc(C)cc1 | -13.4% | – |
| O=C(COc1ccc(Cl)cc1)NCCSc1ccccc1 | 51.9% | – |
| O=C1N(Cc2ccccc2)c2ccc(Cl)cc2C1(O)c1c[nH]c2ccccc12 (stereo unspecified) | -30.5% | – |
| O=C(CCn1c(=O)c2ccccc2n(Cc2ccc(Cl)cc2)c1=O)NCc1ccc2c(c1)OCO2 | 6.66% | – |
| CCNC(=O)c1sccc1-n1cccc1 | -2.78% | – |
| Fc1cccc(Cl)c1CSc1ccc(-c2ccco2)nn1 | – | 3.55 µM (active) |
| Cc1ccsc1C(=O)NC1CCCCC1C (stereo unspecified) | 23.2% | – |
| CCOC(=O)c1c(NC(=O)CSc2cn(CCNC(=O)c3cccc(C(F)(F)F)c3)c3ccccc23)sc2c1CCC2 | 10.6% | – |
| COc1ccc(-c2nnc(SCC(=O)Nc3ccccc3C)o2)cc1OC | 0% | – |
| CCN(c1cccc(C)c1)S(=O)(=O)c1ccc(-c2coc(C)n2)cc1 | 7.61% | – |
| COc1cc2nc(N3CCCN(C)CC3)nc(NC(C)C)c2cc1OC | 4.14% | – |
| O=C(CSc1nc(=O)n(Cc2cccnc2)c2c1CCC2)Nc1ccc(F)cc1F | -12.5% | – |
| CN(C)c1ccc(N/C=C/C(=O)C(F)(F)F)cc1 | 17.9% | – |
| Cc1c2cnn(-c3ccccc3)c(=O)c2c(C)n1C(C)C(=O)Nc1ccc(Br)cc1F (stereo unspecified) | -24.2% | – |
| CCn1nnnc1SCC(=O)c1ccc(C)cc1C | – | 6.31 µM (active) |
| O=CN1CCN(C(=O)c2ccc3c(c2)OCO3)CC1 | 5.32% | – |
| Cc1cccc2nc(CNc3ccc(F)cc3)cn12 | – | 12.6 µM (active) |
| CN(C(=O)CSc1nnc(-c2c[nH]c3ccccc23)o1)C1CCS(=O)(=O)C1 (stereo unspecified) | -6.49% | – |
| O=C(NC(Cc1c[nH]c2ccccc12)C(=O)N/N=C/c1ccc(Br)cc1)c1cccs1 (stereo unspecified) | -83.7% | – |
| CNC(=O)c1nnc(Cc2ccc(Cl)cc2)o1 | 27.6% | – |

| Compound | activation | Potency |
| --- | --- | --- |
| CCc1ccc(NC(=O)N[C@H](C(=O)O)C(C)CC)cc1 (stereo partly specified) | 0% | – |
| CN1C(=O)/C(=C/C=C2\SCCN2C)OC1=S | – | 5.62 µM (active) |
| COc1ccccc1C(=O)OCc1cc(=O)n2nc(-c3cccs3)sc2n1 | -16.9% | – |
| O=C1N=C(N2CCOCC2)S/C1=C\C=C/c1ccccc1 | 0.869% [at 1.84 µM, scaled: vehicle 0%, 10 µM genistein 100%] | – |
| CCC(=O)N1CCc2cc(Br)cc(S(=O)(=O)NCc3ccc(Cl)cc3)c21 | -18.8% | – |
| Cc1ccccc1CSc1nnc(CCCCCNC(=O)OC(C)(C)C)o1 | -22% | – |
| COc1cccc(CC(=O)OCC(=O)NCc2ccc3c(c2)OCO3)c1 | -10.7% | – |
| S=C(NCc1ccco1)Nc1ccc2c(c1)OCCO2 | 39.2% | – |
| CC(=O)c1ccc(NC(=O)COc2ccccc2-c2nc(-c3ccccc3)no2)cc1 | 0% | – |
| CCOCCc1nn2c(=O)cc(COC(=O)CNC(=O)c3ccc(C(C)(C)C)cc3)nc2s1 | 6.51% | – |
| Cn1c(=O)c2c(-c3ccccc3Br)n(Cc3ccccc3)cc2n(C)c1=O | -2.04% | – |
| CSc1nn(Cc2cccc(C)c2)c(N)c1S(=O)(=O)c1ccccc1 | -23% | – |
| CC(OC(=O)CNC(=O)c1ccc(Cl)c([N+](=O)[O-])c1)C(=O)NCc1ccco1 (stereo unspecified) | -3% | – |
| COc1cccc(NC(=O)COc2cccnc2[N+](=O)[O-])c1 | 84.5% | – |
| CCOc1ccc(NC(=O)c2ccc(NC(=O)COC(=O)c3ccc(NC(=O)CC#N)cc3)cc2)cc1 | – | 2.82 µM (active) |
| COc1ccc(Cl)cc1NC(=O)Cn1c(=O)c2ccccc2n2nncc12 | 1.86% | – |
| COC(=O)[C@H](Cc1ccccc1)NC(=O)Nc1ccc(S(N)(=O)=O)cc1 | -8.89% | – |
| CC(O)c1ccc(OCCN(C)c2ccccn2)cc1 (stereo unspecified) | – | 11.2 µM (active) |
| Cc1ccc(-c2nnc(CN3CCN(C)CC3)o2)cc1 | -2.44% | – |
| Cc1ccc(NC(=O)CN2C(=O)CC(C)Sc3ccccc32)c(C)c1 (stereo unspecified) | -19.1% | – |
| COc1ccc(-c2cc(C(F)(F)F)nc(SCC(=O)N(C)Cc3ccccc3)n2)cc1OC | -44.2% | – |
| CC(C)NC(=O)CSc1ccccc1C(=O)NCc1ccc2c(c1)OCO2 | -1.15% | – |

| Compound | activation | Potency |
| --- | --- | --- |
| O=C(c1noc2c1CCCC2)N1CCc2ccccc2C1 | – | 5.62 µM (active) |
| Cn1c(=O)nc2n(-c3ccc(Br)cc3)c3cccc(Cl)c3cc-2c1=O | -11.7% | – |
| COCCNC(=O)c1ccc2c(c1)N=C(C)c1cc(C)ccc1S2 | -66.9% | – |
| COc1cccc(CNC(=O)CN2C(=O)CCc3cc(S(=O)(=O)N4CCOCC4)ccc32)c1 | 11.1% | – |
| O=C(CSc1nnc(-c2ccncc2)n1-c1ccccc1)Nc1ccc(Cl)c(Cl)c1 | -9.9% | – |
| COc1cccc(Nc2ncccc2C(=O)O)c1 | – | 11.2 µM (active) |
| OC(c1nnc(-c2ccccc2)o1)c1cccs1 (stereo unspecified) | – | 11.2 µM (active) |
| O=C(CCNC(=O)c1ccccc1)NN=Cc1ccc(Br)o1 | -7.6% | – |
| COc1cccc(/C(C)=N/Nc2ncc(Cl)cc2Cl)c1 | – | 10 µM (active) |
| O=C(COC(=O)C1CC2C=CC1C2)Nc1ccccc1 (stereo unspecified) | -10.1% | – |
| Fc1cccc(Cc2c(-c3ccc(Cl)cc3)nc3ccc(Cl)cn23)c1 | 18% | – |
| Cc1ccc(-c2nnc(SCc3ccccc3C)o2)cc1 | – | 11.2 µM (active) |
| C(=Nc1ccc(/C=C/c2ccnc3ccccc23)cc1)Nc1ccc(/C=C/c2ccnc3ccccc23)cc1 | -8.64% | – |
| Cc1cc(C(=O)NCCc2ccc(Cl)cc2)c(C)o1 | – | 8.91 µM (active) |
| O=C(Nc1nnc(SCc2c(Cl)cccc2Cl)s1)C1CCCO1 (stereo unspecified) | 4.62% | – |
| CN(C)c1ccc(/C=C/c2sc3ccccc3[n+]2C)cc1 | -43.7% | – |
| CCOc1ccc(C(=O)CCC(=O)NC2=NCCS2)cc1 | -0.556% | – |
| CC(=O)Cn1ncc(N2CCOCC2)c(Br)c1=O | 0.15% | – |
| O=C(Cn1ncc(N2CCCC2)c(Br)c1=O)c1ccc(Cl)cc1 | – | 1.41 µM (active) |
| O=C(Nc1ccc(Cl)cc1)c1cnn2c1NC(=C1CC1)C=C2C(F)F | -8.62% | – |
| CCOc1ccc(CCNC(=O)c2cc3c(=O)n(C)c4ccccc4c3n2C)cc1 | 4.71% | – |
| Cc1ccc(-c2nc(-c3ccncc3)no2)c(C)c1 | – | 5.01 µM (active) |

| Compound | activation | Potency |
| --- | --- | --- |
| CC(C)c1ccc(NC(=S)NC2CC3C=CC2C3)cc1 (stereo unspecified) | – | 4.47 µM (active) |
| O=C(COc1ccccc1F)OCc1cc(=O)n2nc(C3CCCCC3)sc2n1 | 8.78% | – |
| c1ccc(Cn2nnc3c(N4CCCCC4)ncnc32)cc1 | 32% | – |
| O=C(CCCCn1c(=O)c2ccccc2n(CC(=O)Nc2cccc(C(F)(F)F)c2)c1=O)NCc1ccc2c(c1)OCO2 | 4.95% | – |
| O=C(Nc1ccc2nc(SCCOc3ccccc3)sc2c1)c1ccco1 | 0% | – |
| CCS(=O)(=O)Nc1cccc(-c2cc(-c3ccccc3)c3cc(C)ccc3n2)c1 | -71.4% | – |
| OC(CBr)CN1CCCCC1 (stereo unspecified) | 0% | – |
| CCCc1ccc(OCc2ccc(C(=O)N/N=C/c3cccc([N+](=O)[O-])c3)o2)c(OC)c1 | -53.3% | – |
| COCn1c(COc2ccccc2)nc2ccccc21 | – | 12.6 µM (active) |
| O=C(COc1ccccc1Cl)N1CCCCCCC1 | 33.8% | – |
| Cc1cccc(-c2nnc(SC(C)C(=O)Nc3ccccc3)n2C)c1 (stereo unspecified) | 117% | – |
| CC1=C(C(=O)OCC2CCCCC2)C(c2c(F)cccc2Cl)CC(=O)N1 (stereo unspecified) | 11.3% | – |
| COc1ccc2c(c1)c(=O)c(S(=O)(=O)c1ccc(F)cc1)cn2CC(=O)Nc1ccc(C)cc1C | -0.838% | – |
| COc1cccc(C(=O)NCC(=O)OCc2cc(=O)n3ccsc3n2)c1 | 23.2% | – |
| O=C1Oc2ccccc2C(=O)/C1=C/c1ccccc1O | -43.4% | – |
| COc1cc(/C=C2\Oc3ccc(C#Cc4ccc(O)cc4)cc3C2=O)cc(OC)c1 | -68% | – |
| CCc1ccc(C(=O)COC(=O)c2ccco2)cc1 | 55.8% | – |
| Cc1cc(C)c2nc(N3CCC(C(=O)NCCN4CCOCC4)CC3)sc2c1 | 32.9% | – |
| COC(=O)c1ccccc1NS(=O)(=O)c1ccc2c(c1)CCCN2C(C)=O | 3.64% | – |
| N/C(=N\OC(=O)CC1CCCCC1)c1ccccc1 | 18% | – |
| COc1ccccc1CNC(=O)CCn1c(=O)c2ccccc2n(CC(=O)Nc2cccc(Cl)c2)c1=O | 0% | – |
| Cc1ccc(NC(=O)N2CCC(O)(c3cccnc3)CC2)cc1 | 18% | – |

| Compound | activation | Potency |
| --- | --- | --- |
| COc1ccc(CCNc2ncnc3onc(-c4ccc(Cl)cc4)c23)c(OC)c1 | -32.5% | – |
| CCCCC(CCCC)c1ccc(C=Nc2ccc(/C=C/c3ccnc4ccccc34)cc2)cc1 | 11% | – |
| CC(=O)c1cccc(NC(=O)[C@@H](NC(N)=O)C(C)C)c1 | -13.3% | – |
| N#CNC1=NCN(CCc2ccccc2)CN1 | -31% | – |
| Nc1nonc1C(=O)NCCc1ccccc1 | 4.5% | – |
| CCc1cccc(NC(=O)Cn2nc(CC)n3c(cc4cc(C)ccc43)c2=O)c1 | -10.7% | – |
| COc1ccc(C)cc1NC(=O)CCc1c(C)nn(-c2ccc(N3CCOCC3)nn2)c1C | 19.3% | – |
| O=C(Nc1cccc(F)c1)NC1CCCCCCC1 | – | 3.55 µM (active) |
| CCN(C(=O)c1sc2cc(OC)ccc2c1Cl)c1ccccc1 | -24.9% | – |
| O=C(c1nnc(-c2ccc(Cl)cc2)o1)C1CCCC1 | – | 11.2 µM (active) |
| O=C(NC(=S)Nc1ccc(Cl)cc1Cl)C1CC1 | – | 3.16 µM (active) |
| O=C(NCCC1=CCCCC1)c1ccc(-n2cncn2)cc1 | – | 3.16 µM (active) |
| Cc1cccc(NC(=O)c2nnn(CC(=O)Nc3ccc(C(C)C)cc3)c2N)c1C | 72.2% | – |
| COc1ccc2c(Cl)c(C(=O)NCc3ccco3)sc2c1 | – | 11.2 µM (active) |
| Cc1cc(C)c(NC(=O)CN2CCCCCC2)c(C)c1 | 86.6% | – |
| c1csc(-c2nc(-c3ccncc3)no2)c1 | – | 4.47 µM (active) |
| COc1ccc2c(c1)c(N1CCCC1=O)c(C(=O)Nc1ccc(OC)c(Cl)c1)n2C | -41.1% | – |
| O=C(CCS(=O)(=O)c1ccccc1)NC1CCCC1 | – | 10 µM (active) |
